Test results reported in the supplement of paper PMC13380429.

test system: Vero E6 infected with SARS-CoV-2; test: morphology score (similarity to uninfected cells); higher = more like uninfected cells; conditions: 24 h

Row | Compound | morphology score
1 | CCO[C@H]1O[C@@H]2O[C@@]3(C)CC[C@H]4[C@H](C)CC[C@@H]([C@H]1C)[C@@]24OO3 [artemotil] (10 µM) | -0.085
2 | CC(=O)Nc1ccc(NC(=S)NC(=O)c2ccc(C(C)(C)C)cc2)cc1 [tenovin-1] (10 µM) | -0.0316
3 | C=C[C@H]1CN2CC[C@H]1C[C@H]2[C@H](O)c1ccnc2ccccc12 [cinchonidine] (10 µM) | -0.111
4 | OCc1cc([C@@H](O)CNCCCCCCOCCOCc2c(Cl)cccc2Cl)ccc1O [vilanterol] (10 µM) | 0.0228
5 | COc1cccc(NC(=O)/C=C/c2ccc(Cl)cc2)c1 (10 µM) | -0.0484
6 | C=CCc1ccc(O)c(-c2ccc(O)c(CC=C)c2)c1 [honokiol] (10 µM) | 0.432
7 | COc1cc(NS(=O)(=O)c2ccc(N)cc2)nc(OC)n1 [sulphadimethoxine] (10 µM) | -0.00223
8 | O=C(c1ccc(F)cc1)C1CCN(CCn2c(=O)[nH]c3ccccc3c2=O)CC1 [ketanserin] (10 µM) | 0.144
9 | CC(=O)O[C@H]1C(=O)[C@@]2(C)[C@H]([C@H](OC(=O)c3ccccc3)[C@]3(O)C[C@H](OC(=O)[C@H](O)[C@@H](NC(=O)c4ccccc4)c4ccccc4)C(C)=C1C3(C)C)[C@]1(OC(C)=O)CO[C@@H]1C[C@@H]2O [paclitaxel] (10 µM) | 0.00639
10 | CC[C@H]1OC(=O)C[C@@H](O)[C@H](C)[C@@H](O[C@@H]2O[C@H](C)[C@@H](O[C@H]3C[C@@](C)(O)[C@@H](O)[C@H](C)O3)[C@H](N(C)C)[C@H]2O)[C@@H](CC=O)C[C@@H](C)C(=O)/C=C/C(C)=C/[C@@H]1CO[C@@H]1O[C@H](C)[C@@H](O)[C@@H](OC)[C@H]1OC (0.833333 µM) | -0.000376
11 | COc1ccc(CN(CCN(C)C)c2ncccn2)cc1 [thonzylamine] (10 µM) | 0.0251
12 | C=C(C)[C@@H]1CC=C(CO)CC1 [perillyl-alcohol] (10 µM) | 0.0351
13 | CC(C)Oc1ccc(-c2nc(-c3cccc4c3CC[C@H]4NCCC(=O)O)no2)cc1C#N (10 µM) | 0.181
14 | CC(C)(C)c1ccc2cc(C#N)c(C#N)cc2c1 (10 µM) | 0.103
15 | C[N+](C)(C)CC#CCN1CCCC1=O [oxotremorine-M] (10 µM) | 0.0604
16 | Cc1ccc(-c2ncc[nH]2)cc1NC(=O)c1ccc(OCc2ccccn2)cc1 (10 µM) | 0.0587
17 | Cc1onc(-c2ccccc2)c1-c1ccc(S(N)(=O)=O)cc1 [valdecoxib] (10 µM) | -0.0646
18 | CC(C)n1nccc1-c1ncccc1COc1cccc(O)c1C=O [voxelotor] (10 µM) | 0.188
19 | CO[C@H]1C[C@@H]2CC[C@@H](C)[C@@](O)(O2)C(=O)C(=O)N2CCCC[C@H]2C(=O)O[C@H]([C@H](C)C[C@@H]2CC[C@H](n3cnnn3)[C@H](OC)C2)CC(=O)[C@H](C)/C=C(\C)[C@@H](O)[C@@H](OC)C(=O)[C@H](C)C[C@H](C)/C=C/C=C/C=C/1C [zotarolimus] (0.833333 µM) | -0.292
20 | C[C@@]1(O)[C@H](O)[C@@H](CO)O[C@H]1n1ccc(N)nc1=O (10 µM) | 0.0553

Row | Compound | morphology score
21 | O=C(O)c1cc2cccc([N+](=O)[O-])c2[nH]1 (10 µM) | -0.0876
22 | CN(C)Cc1c(C(=O)NCCOc2ccc(C(=O)NO)cc2)oc2ccccc12 (10 µM) | -0.197
23 | COc1ccc(CNCc2cccc3ccccc23)cc1 (10 µM) | 0.0641
24 | Cc1cc(N2CCOCC2)ccc1Nc1nc(NC2CCCCC2)c2nc[nH]c2n1 (10 µM) | -0.0587
25 | COc1cc(C(=O)NC2CCCNC2)cc(OC)c1OC (stereo not given) [troxipide] (10 µM) | -0.014
26 | NS(=O)(=O)OC[C@@H]1C[C@@H](n2ccc3c(N[C@H]4CCc5ccccc54)ncnc32)C[C@@H]1O [pevonedistat] (0.833333 µM) | -0.404
27 | CS(=O)(=O)c1cccc(CNc2nc(Nc3ccc4c(c3)CCC(=O)N4)ncc2C(F)(F)F)c1 (0.833333 µM) | 0.138
28 | CC(=O)c1ccc2c(c1)N(CCCN1CCC(CCO)CC1)c1ccccc1S2 [piperacetazine] (10 µM) | 0.384
29 | C[S+]([O-])CCCCN=C=S (stereo not given) [sulforaphane] (10 µM) | 0.924
30 | COc1c(C)c2c(c(O)c1C/C=C(\C)CCC(=O)OCCN1CCOCC1)C(=O)OC2 [mycophenolate-mofetil] (10 µM) | -0.124
31 | CCC[C@@H]1C[C@@H](C(=O)N[C@@H]([C@H]2O[C@H](SC)[C@H](O)[C@@H](O)[C@H]2O)[C@@H](C)O)N(C)C1 [lincomycin] (10 µM) | -0.111
32 | CCOC(=O)C1=C(C)NC(C)=C(C(=O)OCC)C1c1ccccc1/C=C/C(=O)OC(C)(C)C [lacidipine] (10 µM) | 0.101
33 | Oc1ccc(-c2nc(-c3ccc(F)cc3)c(-c3ccncc3)[nH]2)cc1 (10 µM) | 0.313
34 | CCn1c(=O)[nH]c2ccccc21 (10 µM) | 0.182
35 | OCCCNc1cc(-c2ccnc(Nc3cccc(Cl)c3)n2)ccn1 (10 µM) | -0.158
36 | OC[C@H]1NCC[C@@H](O)[C@@H]1O [fagomine] (10 µM) | -0.0114
37 | O=C(NCCCNc1nc(Nc2cccc(NC(=O)N3CCCC3)c2)ncc1I)c1cccs1 (0.833333 µM) | 0.0981
38 | Cn1c(COP(=O)(NCCBr)NCCBr)cnc1[N+](=O)[O-] (10 µM) | 0.0413
39 | CCc1c(C(=O)NCCc2ccc(N3CCCCC3)cc2)[nH]c2ccc(Cl)cc12 (10 µM) | -0.0889
40 | Oc1ccc(C(O)CNCCCCCCNCC(O)c2ccc(O)c(O)c2)cc1O (stereo not given) [hexoprenaline] (10 µM) | 0.0624
